High-throughput results from PubChem BioAssay.
Rows were chosen to be rich in hits. Some 1.2% of all compounds tested hit in one or more screens of this group.
NOD2-RIPK2 inh: NOD2-RIPK2 protein interaction inhibition; O43353; CHO BLA complementation NOD2-RIPK2, CCF4 ratio; inhibition, % at 4.98 µM; 0.38% of 360,000 active; AID 624267; in the data active = inhibition above about 21%;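 also: 0% = vehicle only and 100% = reference blocker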
ABHD5 PLIN5 PPI: blocks binding of human ABHD5 to perilipin-5 | Split G. princeps luciferase complementation, luminescence, 4 h | 0.78% of 360,000 active | inhibition, % at 4 µM | AID 602281;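 active = inhibition above the mean inhibition across every tested compound plus 3 SD, cut at about 22% in these data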;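 also: 0% = DMSO only wells and the 100% control is not disclosed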
TLR9-MyD88 inh: blocks human TLR9 binding to MyD88 | 0.21% of 340,000 active | Q9NR96+Q99836 | CHO BLA complementation TLR9-MyD88, CCF4 FRET ratio | inhibition, % at 4.98 µM | AID 504734;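 active = inhibition above the mean over all tested compounds plus 3 SD, cut at about 21% in these data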;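 also: 0% = DMSO only wells and 100% = clavulanate BLA inhibitor control wells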
TLR4 MyD88 comp: blocks binding of human TLR4 to MyD88 | HeLa CL3-4 TLR4/MyD88 BLA complementation, FRET ratio | inhibition, % at 8.4 µM | 0.18% of 200,000 active | O00206+Q99836; in the data active = inhibition above about 25%;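 also: 0% = vehicle and 100% = reference inhibitor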
ABHD5 PLIN5 conf: ABHD5-PLIN5 interaction inhibition, confirmed; 67% of 2,200 active; inhibition, % at 4 µM; shares compounds with ABHD5 PLIN5 PPI; biochemical ABHD5-PLIN5 interaction, luminescence; in the data active = inhibition above about 23%;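 also: 0% = DMSO vehicle wells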
HNF4 split-luc: HNF4 split-luciferase signal hit, counter-screen | 77% of 2,200 active | inhibition, % at 4 µM | AID 651674 | shares compounds with ABHD5 PLIN5 PPI | HNF4 dimerization, luminescence, biochemical;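 active = mean inhibition across replicate wells exceeding the computed hit threshold, cut at about 13% in these data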;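 also: light from luciferase halves that rejoin when HNF4 fusion proteins dimerize; 0% = DMSO only wells and the 100% control is not given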
Numbers without * were called inactive; · = no result shown.

SMILES	NOD2-RIPK2 inh	ABHD5 PLIN5 PPI	TLR9-MyD88 inh	TLR4 MyD88 comp	ABHD5 PLIN5 conf	HNF4 split-luc
COc1cccc(C(=O)CN(C(=O)c2ccc(Cl)cc2Cl)N2C(=O)c3ccccc3C2=O)c1	-0.7	-3.5	-4.1	-5.7	·	·
c1cc2c(cc1C1CCCCC1)c1c3n2CCCNC3CCC1 (stereo not drawn)	-4.7	26.7*	6.1	16.3	13.2	0.4
C/C=C/C=C/C(=O)[C@@H]1[C@@H]([C@]2(C)OC(=O)C(C)=C2O)[C@H]2/C(=C(O)/C=C/C=C/C)C(=O)[C@]1(C)C(=O)C2(C)O (stereo partly drawn)	-3.5	34.6*	-18.9	·	43.7*	25.0*
COC(=O)C1CCN(C(=O)COC(=O)c2cc(-c3cccs3)nn2-c2ccccc2)CC1	5.5	-4.5	-3.6	·	·	·
CCOC(=O)C1(Cc2ccc(Cl)cc2)CCN(C(=O)c2sc(C)nc2C)CC1	0.5	-7.7	2.5	-1.2	·	·
Cc1cc(C(=O)NNC(=S)NC(C)c2ccccc2)c2ccccc2n1 (stereo not drawn)	-7.2	-1.1	-1.8	3.7	·	·
COC(=O)c1ccc(COC(=O)CNC(=O)c2cccs2)cc1	-8.5	10.6	6.6	·	·	·
COc1cc(/C=C/c2cc(C(F)(F)F)[nH]c(=O)n2)cc(OC)c1OC	3.7	31.1*	6.7	11.3	46.6*	43.0*
CC(=O)Nc1ccc(S(=O)(=O)N(C)CC(=O)OC(C)C(=O)NC2(C#N)CCCCC2)cc1 (stereo not drawn)	-23.3	5.6	5.6	·	·	·
Cc1ccc2c(c1)c1c3n2CCCNC3CCC1 (stereo not drawn)	2.7	7.9	-11.7	12.8	·	·
CCCCn1c(N)c(N(CCOC)C(=O)COC(=O)CCOc2ccccc2C)c(=O)[nH]c1=O	1.0	-8.2	6.2	·	·	·
CCC(C)NCCOCCOc1ccc(Cl)c2ccccc12 (stereo not drawn)	3.6	29.7*	-4.5	-1.8	14.9	1.5
O=C(NC1CCCC1)C(c1ccc(F)cc1)N1CCC(O)(c2ccc(Cl)cc2)CC1 (stereo not drawn)	-6.5	-11.6	·	·	·	·
CC1CN(C2=CC(=O)CCC2)CC(C)O1 (stereo not drawn)	-0.6	30.9*	0.1	-10.2	-4.2	13.0*
Cc1ccc2oc(C(=O)NCc3ncc(C)[nH]3)c(C)c2c1	-3.9	1.3	-3.1	·	·	·
O=[N+]([O-])c1ccc(N2CCc3ccccc3C2)cc1	3.1	30.8*	-2.9	·	59.9*	58.5*
CCOC(=O)c1cnc2c(C)cccc2c1NCc1ccco1	0.6	23.9*	-8.9	-11.5	4.1	8.0
COc1cc(NC(=O)C/C(C)=N/NC(=O)c2cccs2)c(OC)cc1Cl	-10.0	35.6*	0.7	5.0	8.3	15.7*
N#Cc1cnn2ccc(-c3ccc4c(c3)CCC4)nc12	-3.6	3.1	2.9	0.1	·	·
CCc1ccccc1NC(=O)c1cnn(-c2ccccc2)c1C	-2.2	-5.7	5.3	·	·	·
C#CCOCCOCCOCCNc1nc(N2CCN(C(=O)CCCCCCCCCCNC(=O)Cn3cc(CCCCCN)nn3)CC2)nc(N2CCN(C(=O)CCCCCCCCCCNC(=O)[C@H](CO)n3cc(CCCCCN)nn3)CC2)n1	-4.3	37.4*	-15.3	·	10.3	-0.1
Cc1sc2nc(SCC(=O)Nc3c(C)n(C)n(-c4ccccc4)c3=O)n(C)c(=O)c2c1C	3.0	24.2*	-7.0	0.6	-0.4	-0.5
COc1cc(Cl)c(S(=O)(=O)N2CCCC2)cc1Cl	-8.2	-0.6	3.2	9.9	·	·
CC(C)(C)N(Cc1ccc2c(c1)OCO2)C(=O)/C=C\S(=O)c1ccccc1 (stereo not drawn)	11.1	11.8	-7.6	·	·	·
CC(C)(C)CC(=O)Nc1nnc(SCC(=O)N2CCCCC2)s1	-4.9	3.9	1.3	·	·	·
SMILES	NOD2-RIPK2 inh	ABHD5 PLIN5 PPI	TLR9-MyD88 inh	TLR4 MyD88 comp	ABHD5 PLIN5 conf	HNF4 split-luc
O=C1/C(=C\c2ccc(Cl)cc2)CCC1CNc1ccc(Cl)cc1 (stereo not drawn)	0.3	36.9*	2.3	·	59.8*	79.9*
CCN1CCN(CCNC(=O)c2ccc3c(c2)N(Cc2ccc(F)cc2)C(=O)/C(=C/c2ccccc2)S3)CC1	19.5	23.6*	4.3	-3.0	17.0	3.9
Cc1cccc2cc(/C=C/C(=O)c3ccco3)c(Cl)nc12	-3.5	42.2*	·	·	72.9*	62.8*
Clc1cccc(-c2nc3c4ccccc4ccn3c2CC2CCCCC2)c1	-2.9	-3.9	·	·	·	·
CCCCCCCCn1ccc(=N)cc1	-14.9	4.5	2.0	·	·	·
CSc1sc(-c2ccnc(SCC(=O)C(C)(C)C)n2)c2c1C(=O)CC(C)(C)C2	-5.4	23.3*	-9.8	·	-5.2	-4.8
CCOc1ccc2nc(Cl)c(/C=C/C(=O)c3ccco3)cc2c1	-4.8	34.1*	-6.8	7.8	93.4*	91.9*
CCCCCCCCCCCCCCCCn1cc[n+](C)c1	-2.7	32.1*	1.6	2.1	7.0	11.4
CN1/C(=C\C(=O)c2ccco2)C(C)(C)c2ccccc21	4.1	14.9	8.2	7.2	·	·
CC1C/C(=C/c2ccncc2)C(=O)/C(=C/c2ccncc2)C1 (stereo not drawn)	5.6	96.0*	-1.6	5.9	103.3*	105.6*
